# Screening data as filed in PubChem.
# DAX1 inh-1: inhibitors of human orphan nuclear receptor DAX1 (NR0B1); P51843; HEK293 Gal4-DAX1 luciferase reporter, luminescence; inhibition, % at 6.75 µM; 340,000 tested, 0.99% active; AID 504766;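 active means inhibition above the mean over all tested compounds plus 3 SD, cut at about 4.2% in these data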;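 further: 0% = DAX1-transfected cells with DMSO and 100% = empty-vector control cells with DMSO; inhibition shows as a rise in luminescence from relieved DAX1 repression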
# Target sequence (P51843 207-470 limits assumed): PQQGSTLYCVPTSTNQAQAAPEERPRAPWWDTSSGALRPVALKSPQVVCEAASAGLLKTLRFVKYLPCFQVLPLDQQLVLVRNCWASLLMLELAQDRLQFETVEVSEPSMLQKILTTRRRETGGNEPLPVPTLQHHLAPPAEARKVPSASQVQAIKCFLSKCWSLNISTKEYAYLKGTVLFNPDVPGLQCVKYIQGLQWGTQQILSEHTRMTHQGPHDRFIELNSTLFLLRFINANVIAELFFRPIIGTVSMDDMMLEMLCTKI
# DAX1 inh-2: DAX1 (NR0B1) inhibition, primary screen. inhibition, % at 6.8 µM. 370,000 tested, 1.1% active. HEK293T StAR-luciferase reporter, SF-1/DAX-1 repression relief;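 active means inhibition above the mean over all tested compounds plus 3 SD, cut at about 3.6% in these data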;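 further: 0% = DAX-1 cells with DMSO and 100% = cells lacking DAX-1 with DMSO; higher inhibition means more luminescence from relief of DAX-1 repression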
# hcDAF-12 act: activates DAF-12 receptor from parasite H. contortus; HEK293 hcDAF-12 lit1-tk-luc reporter, luminescence; 0% DMSO, 100% Δ7-dafachronic acid; activation, % at 6.8 µM; 370,000 tested, 1.4% active; AID 652067;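 active means activation above the mean of all tested compounds plus 3 SD, cut at about 5.5% in these data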;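 further: 100% = response to 3 µM Δ7-dafachronic acid high control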
# hgDAF12 agonist: activates the H. glycines DAF-12 receptor ligand-binding domain; HEK293 GAL4-hgDAF12 UAS-luciferase reporter, agonist luminescence; normalized to butyrate control; activation, % at 6.8 µM; 370,000 tested, 1.8% active; AID 687014;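 active means activation above a cutoff set at the mean of all screened compounds plus 3 SD, cut at about 10% in these data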;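 further: 0% = DMSO wells and 100% = sodium butyrate wells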
# ssDAF-12 act: activators of S. stercoralis DAF-12 nuclear receptor. activation, % at 6.8 µM. HEK293 ssDAF-12/GRIP1 lit1-tk-luc reporter, luminescence; % of 3 µM dafachronic acid response. 370,000 tested, 1% active;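 active means activation above the mean over all tested compounds plus 3 SD, cut at about 0.9% in these data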;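 further: 0% = DMSO-only wells and 100% = 3 µM delta7-dafachronic acid wells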
# * = called active by the depositor; x = no result given. Rows were chosen to be rich in hits. Some 4.1% of all compounds tested hit in one or more screens of this group.
SMILES,DAX1 inh-1,DAX1 inh-2,hcDAF-12 act,hgDAF12 agonist,ssDAF-12 act
COc1ccc(C2C(C(=O)Nc3ccc(C)c(C)c3)CCC(=O)N2c2ccc(OC)cc2)cc1 (configuration not stated),x,0,-2,-5,-1
Cc1ccc(-c2csc(NC(=O)c3cccc(S(=O)(=O)N4CCN(C)CC4)c3)n2)cc1,0,0,1,3,-1
CC(Cc1ccccc1)NC(=O)/C=C/c1ccc([N+](=O)[O-])cc1 (configuration not stated),-2,-1,-1,1,-2
Cc1cccnc1NC(=O)c1ccc2c(c1)OCCO2,1,3,2,5,0
CCCSc1nc2c(cnn2-c2ccccc2)c(=O)n1N,1,1,5.8*,13*,-1
OC1CCN(Cc2ccc(OCc3ccccc3)cc2)CC1,2,2,6.3*,11*,0
Cc1ccccc1NS(=O)(=O)c1nnc(NC(=O)c2ccccc2C)s1,2,1,6.2*,0,0
CCN1C(=O)CCN(C2CCCC2)c2nc(Nc3ccc(C(=O)NC4CCN(C)CC4)cc3OC)ncc21,8.2*,1,4,-4,1
COCCCNC(=O)C[C@H]1C[C@@]2(C(=O)OC)C(=C[C@H](C(C)C)O[C@@H]2C2CC2)N(CCc2ccc(OC)c(OC)c2)C1=O,x,1,1,3,-2
Cc1cc(NC(=O)NC(=O)c2ccc(F)cc2F)n[nH]1,0,3,3,11*,0
Cc1cccc(C2c3[nH]c4ccccc4c3CCN2Cc2ccc(C)s2)n1 (configuration not stated),0,0,6.4*,4,1.0*
COc1cc(C=Nn2c(-c3n[nH]c4c3CCC4)n[nH]c2=S)ccc1OCc1ccccc1,x,1,3,6,0
CCCSc1nnc(NC(=O)c2ccco2)s1,6.1*,3,2,5,-1
O=C(NCCN1CCOCC1)/C(=C/c1ccccc1)NC(=O)c1ccccc1,0,0,-2,5,-1
O=C(NN1C(=O)/C(=C/c2ccc(O)c(O)c2)SC1=S)c1ccccc1,1,0,-1,-1,1.2*
COCCNC(=O)CSc1ccccc1C(=O)NCC1CCCCC1,6.6*,0,1,-1,-1
COc1ccc(COc2cccc(C=O)c2)cc1,-2,1,2,10,0
CC(C)C(=O)N1CCCC1(C)C(=O)N(C)Cc1cccc2ccccc12 (configuration not stated),x,-1,-1,-2,0
O=C(Nc1ccc(F)cc1)N1CCc2ccccc2C1,1,1,1,11*,0
NC(=O)c1cnc(Cc2c[nH]c3ccccc23)c(I)c1,x,-1,2,-1,0.9*
CCCCNC(=O)CSc1nc2ccsc2c(=O)n1CCCC(=O)NCCc1ccc(S(N)(=O)=O)cc1,6.1*,1,0,3,-2
CC(COc1ccc(C(F)(F)F)cc1)CN1CCC(C(O)(c2ccccc2)c2ccccc2)CC1 (configuration not stated),x,-1,5,2,-1
O=C(/C=C/c1ccc(F)cc1)NCCC1=CCCCC1,0,1,2,9,-1
CCCCN(C)C(=O)c1ccc2c(c1)NC(=O)C(C)(C)O2,x,-1,-1,2,-1
Clc1ccc([C@H]2OC[C@@]3(CNCc4ccccc4)CS[C@H](c4ccc(Cl)cc4)N23)cc1,x,x,-1,-1,-2
SMILES,DAX1 inh-1,DAX1 inh-2,hcDAF-12 act,hgDAF12 agonist,ssDAF-12 act
CSc1ccc(-c2cccc3nncn23)cc1,x,1,-2,0,-1
Nn1c(SCc2c(F)cccc2F)nnc1-c1ccccn1,24*,2,4,6,-1
CCc1nc2ccc(C(=O)NC3CCN(Cc4ccccc4)CC3)cn2c1N(CC)Cc1cccc(Br)c1,x,-1,0,-3,-1
Cc1ccn2c(CN3CCOCC3)c(-c3ccccc3)nc2c1,1,3,1,8,-1
O=C(Nc1ccc(N2CCOCC2)c(Cl)c1)c1ccccc1F,3,3.7*,2,8,0
COC(=O)c1ccc(NC(=O)Nc2cccc(F)c2)cc1,1,0,-1,11*,0
CC(=O)Nc1ccc(NC(=O)c2ccc(-c3ccccc3Cl)o2)cc1,0,1,-1,3,-1
CCCOc1ccc(N2C(=O)CC(N(CCCO)C(=O)CC)C2=O)cc1 (configuration not stated),1,0,-2,0,-1
CCC(=O)N=c1sc2cc(F)cc(F)c2n1C,0,-1,6.1*,6,0
OC(c1ccccc1)(c1ccccc1)C1CCN(CCCOc2cccc(F)c2)CC1,x,0,1,3,-1
COc1ccc(O)c(-c2cc(-c3cccs3)[nH]n2)c1,2,0,5.8*,10,1.1*
Cc1c(C(=O)O)[nH]c2ccc([N+](=O)[O-])cc12,x,0,6.2*,2,-1
CCOC(=O)N(O)c1ccc(C=Cc2ccccc2)cc1,-1,-2,1,3,-2
CCCOC(=O)Nc1cc(OC)ccc1[N+](=O)[O-],4.7*,0,2,5,0
O=C1CCC[C@H]2C[C@H](NCc3cccc(I)c3)CC[C@]23CCCN13,x,x,-2,-3,0
O=C(CCc1ccccc1)Nc1ccc(S(=O)(=O)Nc2nccs2)cc1,-1,0,6.3*,2,0
Cc1ccc(OCc2nnc(SCC(=O)Nc3ccc(OCc4ccccc4)cc3)n2-c2ccc(Cl)cc2)cc1,x,1,-1,-2,0
Cc1ccc(S(=O)(=O)N(C)CC(=O)N2CCN(Cc3ccccc3)CC2)cc1,5.0*,-1,1,-2,-1
COc1ccc(CNCC#Cc2ccccc2)c(OC)c1,x,0,1,4,0
